# From PubChem BioAssay (Tox21)
# Results filed as inconclusive are left out. Calls of active or inactive are those of the source. Calls come from the whole dose curve.
# Target: Thyrotropin receptor (Homo sapiens) (UniProt P16473)
# Assay: qHTS assay to identify small molecule antagonists of the thyroid stimulating hormone receptor (TSHR) signaling pathway (AID 1259385); note: nearly all actives have a fitted effect of over 20% in size
# Conditions: TSHR-HEK293 cAMP HTRF, TSH-stimulated antagonist mode; series mostly up to 92.4 µM; activity change, negative = inhibition: at the top concentration
# Source text: U.S. Tox21 Program National Center for Advancing Translational Sciences [NCATS] NIH Chemical Genomics Center [NCGC] U.S. Environmental Protection Agency [EPA] National Institutes of Environmental Health Sciences [NIEHS] National Toxicology Program [NTP] U.S. Food and Drug Administration [FDA] Tox21 Assay Overview: TSHR is the receptor for thyrotropin (thyroid stimulating hormone or TSH), a member of the glycoprotein hormone family. TSH is released by the anterior pituitary gland and is the main regulator of thyroid gland growth and development. Upon binding circulating thyrotropin, a G-protein signal cascade activates adenylyl cyclase and […] cAMP concentration is increased. cAMP is a key second messenger involved extensively in cellular signal transduction pathways associated with the majority of G-protein coupled receptors (GPCRs). The activation of these GPCRs by neurotransmitters, lipids, nucleotides, peptides and hormones results in the activation or the inhibition of plasma membrane-bound adenylate cyclase through heterotrimeric G-proteins. A cell-based TSHR assay can be used to screen chemical compounds that modulate TSHR either in agonist or antagonist mode.
# Tox21 Assay Protocol Summary: TSHR-Hek293 cells were dispensed at 800 cells/4uL/well in 1536-well white plates using a Multidrop dispenser. After the assay plates were incubated at a 37C/5% CO2 incubator for 18 hrs, 23 nL of compounds dissolved in DMSO, positive controls or DMSO only was transferred to the assay plate by a pin tool, followed by 1 ul medium containing Ro20-1724. For the antagonist mode screening, 1 uL of TSH was added on the top of the cell/compound mixtures to achieve a final agonist concentration of 1.5 ng/mL. After 30 min of incubation at room temperature, 2.5 ul/well of cAMP-d2 and 2.5 ul/well of anti-cAMP-cryptate were added respectively into the assay plates using a Flying Reagent Dispenser. The plates were incubated at room temperature for 1 hr. The fluorescence intensity in the plates was measured using an Envision plate reader. Each test compound was measured at 15 concentrations and in triplicates.
# % is set by controls: 0 for no effect and ±100 for the full control effect.
# Thyrotropin receptor (Homo sapiens), sequence (P16473 whole entry, looked up): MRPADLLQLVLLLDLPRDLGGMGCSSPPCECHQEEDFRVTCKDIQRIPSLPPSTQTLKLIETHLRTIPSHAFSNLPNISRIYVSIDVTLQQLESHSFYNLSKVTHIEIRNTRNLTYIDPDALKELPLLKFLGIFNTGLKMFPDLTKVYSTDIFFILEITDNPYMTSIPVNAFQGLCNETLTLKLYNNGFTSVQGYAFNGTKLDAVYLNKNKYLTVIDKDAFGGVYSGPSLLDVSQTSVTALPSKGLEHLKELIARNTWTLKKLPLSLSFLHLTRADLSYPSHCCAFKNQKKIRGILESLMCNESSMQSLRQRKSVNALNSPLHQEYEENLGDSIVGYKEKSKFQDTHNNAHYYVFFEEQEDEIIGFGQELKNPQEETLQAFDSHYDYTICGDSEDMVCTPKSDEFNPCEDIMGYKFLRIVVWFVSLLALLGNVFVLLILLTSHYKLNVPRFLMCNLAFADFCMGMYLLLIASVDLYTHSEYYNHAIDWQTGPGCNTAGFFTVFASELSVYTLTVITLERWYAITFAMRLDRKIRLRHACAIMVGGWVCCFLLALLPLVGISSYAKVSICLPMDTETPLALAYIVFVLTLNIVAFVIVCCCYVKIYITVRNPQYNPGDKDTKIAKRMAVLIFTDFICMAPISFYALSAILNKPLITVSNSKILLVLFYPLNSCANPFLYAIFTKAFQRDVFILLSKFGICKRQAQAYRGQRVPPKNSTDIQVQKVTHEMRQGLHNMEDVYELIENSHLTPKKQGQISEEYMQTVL
row,SMILES,"activity change, negative = inhibition"
1,C=CCn1cc[n+](C)c1,-1.21% (inactive)
2,O=C1CC2(CCCC2)CC(=O)N1CCNCC1COc2ccccc2O1 (stereo not given),0.35% [at 42.5 µM] (inactive)
3,CC(=O)/C=C/C=C1/C2CCC(C2)C1(C)C (stereo not given),6.85% [at 42.5 µM] (inactive)
4,CCO/C=C1\N=C(c2ccccc2)OC1=O,-6.59% (inactive)
5,Cc1nnc(C(=O)NC(C)(C)c2nc(C(=O)NCc3ccc(F)cc3)c(O)c(=O)n2C)o1,-1.12% [at 42.5 µM] (inactive)
6,COc1cc(NS(=O)(=O)c2ccc(N)cc2)ncn1,3.16% [at 42.5 µM] (inactive)
7,CC(C)C(C)C,1.35% (inactive)
8,CSC(=O)c1cccc2nnsc12,0.0804% (inactive)
9,CCCOc1ccc(C(=O)OCCN(CC)CC)cc1N,1.27% [at 42.5 µM] (inactive)
10,N[C@H]1C(O)O[C@H](CO)[C@@H](O)[C@@H]1O (stereo not given in full),2.92% [at 42.5 µM] (inactive)
11,CC(=O)Nc1ccc(S(=O)(=O)Nc2cc(C)on2)cc1,-3.36% [at 42.5 µM] (inactive)
12,C[C@@H]1CC[C@@]2(OC1)O[C@H]1C[C@H]3[C@@H]4CC[C@H]5C[C@@H](O)CC[C@]5(C)[C@H]4CC(=O)[C@]3(C)[C@H]1[C@@H]2C,-0.41% [at 8.39 µM] (inactive)
13,CC(C)OCCO,2.43% (inactive)
14,NNC(=O)OCc1ccccc1,-0.582% (inactive)
15,CC(=O)SCC(CC(=O)c1ccc(C)cc1)C(=O)O (stereo not given),3.41% [at 42.5 µM] (inactive)
16,O=c1c(O)c(O)c1=O,0.451% (inactive)
17,O=C1Nc2ccccc2C1=O,-2.1% (inactive)
18,O=Cc1ccc(C(=O)O)cc1,1.2% (inactive)
19,CC(C)=CCC/C(C)=C\C#N,0.145% (inactive)
20,CCCCNCC,1.48% (inactive)

row,SMILES,"activity change, negative = inhibition"
1,O=CN1CCCCC1,-2.47% (inactive)
2,CCCC(=O)C(CC)Sc1ccoc1C (stereo not given),-10.7% (inactive)
3,CN(C)CCc1c[nH]c2ccc(CS(=O)(=O)N3CCCC3)cc12,0.0424% [at 42.5 µM] (inactive)
4,CCOCCOCCOC(C)=O,5.08% (inactive)
5,CC(C)(C)C(=O)CC(=O)C(C)(C)C,0.531% (inactive)
6,CC(C)(C)OC(=O)c1ccccc1C(=O)O,1.77% (inactive)
7,N#CC1(N)CCCCC1,-2.65% (inactive)
8,CCCCCCCCOCCC#N,-0.502% (inactive)
9,CC(O)C(CO)C(C)O (stereo not given),4.4% (inactive)
10,C[C@H]1COc2c(C3(N)CC3)c(F)cc3c(=O)c(C(=O)O)cn1c23,3.35% [at 42.5 µM] (inactive)
11,C[C@@H]1NC(=O)[C@@H](N)CNC(=O)[C@H](C2CCNC(N)=N2)NC(=O)/C(=C/NC(N)=O)NC(=O)[C@H](CNC(=O)C[C@@H](N)CCCN)NC1=O (stereo not given in full),2.75% [at 0.349 µM] (inactive)
12,CC(C)CC(O)Cc1ccccc1 (stereo not given),1.58% (inactive)
13,CC(=O)Oc1ccc(C(C)=O)cc1,-0.687% (inactive)
14,COC(=O)c1ccc(NC(C)=O)cc1OC,-6.59% [at 42.5 µM] (inactive)
15,CC1(C)CC(N)CC(C)(C)N1,-4.46% (inactive)
16,CCC(=O)OCCOc1ccccc1,-2.23% (inactive)
17,Cc1ccccc1C#N,-1.38% (inactive)
18,CCCC[O][Al]([O]CCCC)[O]CCCC,-0.226% (inactive)
19,CC(=O)c1ccc(O)c(C(N)=O)c1,0.232% [at 42.5 µM] (inactive)
20,CCCc1ccc(O)c(OC)c1,5.55% (inactive)
